The values that follow come from ChEMBL document CHEMBL1961873, “Compounds: GSK PKIS; Assays: Nanosyn kinase panel” (2012).

One experiment relates to Epidermal growth factor receptor (Homo sapiens), P00533 [L858R]. As to conditions: at 0.1 µM.
Sequence of Epidermal growth factor receptor (Homo sapiens), P00533 [L858R] (P00533 whole entry L858R): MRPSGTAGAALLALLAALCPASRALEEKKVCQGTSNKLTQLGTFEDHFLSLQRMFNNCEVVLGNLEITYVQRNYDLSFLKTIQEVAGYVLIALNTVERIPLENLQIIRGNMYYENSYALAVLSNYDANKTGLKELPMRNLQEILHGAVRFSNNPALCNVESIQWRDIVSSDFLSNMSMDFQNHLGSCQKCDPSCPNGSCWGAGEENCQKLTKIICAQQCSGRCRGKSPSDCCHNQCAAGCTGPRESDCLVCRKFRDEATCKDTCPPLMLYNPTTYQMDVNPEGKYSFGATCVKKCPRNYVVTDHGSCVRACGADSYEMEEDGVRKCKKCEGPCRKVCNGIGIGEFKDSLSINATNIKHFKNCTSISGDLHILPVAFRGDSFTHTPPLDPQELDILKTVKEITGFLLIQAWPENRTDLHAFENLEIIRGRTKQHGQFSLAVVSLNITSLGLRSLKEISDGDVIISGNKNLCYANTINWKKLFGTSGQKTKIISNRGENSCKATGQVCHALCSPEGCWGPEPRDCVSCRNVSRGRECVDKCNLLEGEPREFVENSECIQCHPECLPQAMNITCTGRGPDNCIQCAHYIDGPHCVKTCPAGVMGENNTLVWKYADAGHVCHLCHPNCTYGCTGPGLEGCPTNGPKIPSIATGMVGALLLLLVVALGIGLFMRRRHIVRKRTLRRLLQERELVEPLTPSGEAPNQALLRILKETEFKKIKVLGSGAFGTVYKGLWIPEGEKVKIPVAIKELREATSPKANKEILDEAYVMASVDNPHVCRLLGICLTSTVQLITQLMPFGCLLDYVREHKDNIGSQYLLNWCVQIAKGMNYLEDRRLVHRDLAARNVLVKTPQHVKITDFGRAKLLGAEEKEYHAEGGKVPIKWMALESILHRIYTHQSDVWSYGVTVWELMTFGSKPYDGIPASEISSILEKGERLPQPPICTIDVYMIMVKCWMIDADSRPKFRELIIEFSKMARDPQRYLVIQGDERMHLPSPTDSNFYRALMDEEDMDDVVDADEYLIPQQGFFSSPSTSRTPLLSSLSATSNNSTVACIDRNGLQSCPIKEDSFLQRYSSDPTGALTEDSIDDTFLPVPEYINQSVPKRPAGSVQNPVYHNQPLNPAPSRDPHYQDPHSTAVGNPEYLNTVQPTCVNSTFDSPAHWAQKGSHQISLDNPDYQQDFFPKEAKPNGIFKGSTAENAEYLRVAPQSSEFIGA
As for `CNC(=O)c1cccc(C#Cc2cncnc2Nc2ccc(OCc3cccc(F)c3)c(Cl)c2)c1`, the inhibition – broadly, the relative decrease from the control value, in per cent – came out at 13.8%.

For the molecule `Fc1ccc(-c2cc(-c3c[nH]nc3-c3ccccn3)ccn2)cc1`, the inhibition stood at 3.93%.

With `CN1CCC(n2cnc(-c3ccc(F)cc3)c2-c2ccnc(Nc3ccccc3)n2)CC1`, the inhibition worked out at 37%.

Regarding `CCn1c(-c2nonc2N)nc2c(C#CC(C)(C)O)ncc(OC3CCNCC3)c21`, the inhibition was -0.6%.

Regarding `COc1cccc(-c2c[nH]c3c(N/N=C/c4ccncc4)ncnc23)c1`, the inhibition came out at 30.4%.

For the molecule `Cc1ccc2c(-c3ccnc(Nc4ccccc4)n3)c(-c3ccc(F)cc3)nn2n1`, the inhibition was 85.8%.

Consider `COC(=O)Nc1nc2ccc(Oc3ccc(NC(=O)Nc4cccc(Cl)c4)cc3)cc2[nH]1`, for which the inhibition was -0.65%.

On to `COc1ccc(-c2cc(-c3c[nH]nc3-c3ccccn3)ccn2)cc1`, for which the inhibition is 1.51%.

Regarding `COc1cc(/C=N/Nc2ncnc3[nH]ncc23)ccc1O`, the inhibition is 4.32%.

With `[O-][S+]1CCN(Cc2ccc(-c3ccc4ncnc(Nc5ccc(OCc6cccc(F)c6)c(Cl)c5)c4c3)o2)CC1`, the inhibition turned out to be 88.1%.

For the molecule `CCNC(=O)O[C@H]1CN[C@H](C#Cc2cc3ncnc(Nc4ccc(OCc5cccc(F)c5)c(Cl)c4)c3s2)C1`, the inhibition is 32.5%.

For `CC1=C(C(=O)Nc2cc(Cl)c3[nH]ncc3c2)C(c2ccc(C(F)(F)F)cc2)CC(=O)N1` (stereo not drawn), the inhibition stood at 2.16%.

As for `c1ccc(-c2nc3n(c2-c2ccc4c(c2)OCO4)CCC3)nc1`, the inhibition amounted to 0.88%.

Regarding `CCOc1ccc2c(-c3ccnc(Nc4cccc(C(F)(F)F)c4)n3)cnn2n1`, the inhibition was determined as 0.87%.

Take `CCN1CCC(CC(=O)Nc2n[nH]c3nnc(-c4cccc(F)c4F)cc23)CC1`: the inhibition was -0.92%.

For the molecule `COc1ccc2[nH]c3c4[nH]c5ccc(OC)cc5c4c4c(c3c2c1)C(=O)NC4=O`, the inhibition was 18.2%.

As to `COc1ccc(-c2oc3ncnc(N)c3c2-c2ccc(NC(=O)Nc3cc(C(F)(F)F)ccc3F)cc2)cc1`, the inhibition was determined as 3.73%.

In the case of `Fc1cccc(COc2ccc(Nc3ncnc4sc(-c5ccco5)cc34)cc2Cl)c1`, the inhibition worked out at 15.2%.

On to `COc1cc(N2CCN(C(C)C)CC2)ccc1Nc1nc(Nc2ccc(F)cc2C(N)=O)c2cc[nH]c2n1`, for which the inhibition stood at 1.78%.

As to `CN(C)CCOc1ccc(-c2nc(-c3ccncc3)c(-c3ccc4c(c3)CC/C4=N\O)[nH]2)cc1`, the inhibition amounted to 5%.

`NC(=O)c1sc(-n2cnc3ccc(C(F)(F)F)cc32)cc1OCc1ccccc1Br`: the inhibition turned out to be 1.72%.

For the molecule `Nc1nc(-c2cccc(Cl)c2)c(-c2ccc3ncccc3n2)s1`, the inhibition turned out to be 0.4%.

As for `CCCN1CCC(c2ccc(Nc3nc(Nc4cc(F)ccc4C(N)=O)c4cc[nH]c4n3)c(OC)c2)CC1`, the inhibition was found to be 5.44%.

For the molecule `CCn1cc(-c2ccnc3[nH]ccc23)c(-c2cccc(NC(=O)Nc3ccc(OCc4ccccc4)cc3)c2)n1`, the inhibition was -3.83%.

As to `NS(=O)(=O)c1ccc(Nc2ncc(-c3ccccc3)o2)cc1`, the inhibition amounted to 2.83%.

Consider `CCCN(CCS(C)(=O)=O)Cc1ccc(-c2ccc3ncnc(Nc4ccc(OCc5cccc(F)c5)c(Cl)c4)c3c2)o1`, for which the inhibition was 53.4%.

Regarding `CCN(CC)S(=O)(=O)c1ccc(OC)c(Nc2ncc(-c3ccccc3)o2)c1`, the inhibition came to 4.33%.

Consider `CS(=O)(=O)CCNCc1coc(-c2ccc3ncnc(Nc4ccc(OCc5ccccc5)cc4)c3c2)c1`, for which the inhibition amounted to 30.6%.

`N#Cc1c(NC(=O)CN2CCOCC2)sc2c1CCCC2`: the inhibition is 3.01%.

Consider `COc1cccc(-n2ncc3c(N/N=C/c4ccc(F)cc4)ncnc32)c1`, for which the inhibition came out at 11.6%.

Turning to `O=C(O[C@H]1CN[C@H](C#Cc2cc3ncnc(Nc4ccc(Cc5ccccc5)cc4)c3s2)C1)N1CCOCC1`, the inhibition is 1.68%.

Take `COc1cc2c(cc1Nc1nc(Nc3ccsc3C(N)=O)c3cc[nH]c3n1)N(C(=O)CN(C)C)CCC2(C)C`: the inhibition was found to be 5.69%.

Consider `CCc1nn2ncccc2c1-c1ccnc(NC2CC2)n1`, for which the inhibition is 1.84%.

For the molecule `Cc1ccc(O)cc1Nc1ccnc2cc(-c3ccccn3)ccc12`, the inhibition was found to be 88.8%.

The test system is the same in another experiment. As to conditions: at 1 µM.
`CNC(=O)c1cccc(C#Cc2cncnc2Nc2ccc(OCc3cccc(F)c3)c(Cl)c2)c1`: the inhibition was determined as 62.1%.

For the molecule `Fc1ccc(-c2cc(-c3c[nH]nc3-c3ccccn3)ccn2)cc1`, the inhibition stood at 8.78%.

Turning to `CN1CCC(n2cnc(-c3ccc(F)cc3)c2-c2ccnc(Nc3ccccc3)n2)CC1`, the inhibition amounted to 84.8%.

Take `CCn1c(-c2nonc2N)nc2c(C#CC(C)(C)O)ncc(OC3CCNCC3)c21`: the inhibition was found to be 2.18%.

With `COc1cccc(-c2c[nH]c3c(N/N=C/c4ccncc4)ncnc23)c1`, the inhibition is 82.3%.

Regarding `Cc1ccc2c(-c3ccnc(Nc4ccccc4)n3)c(-c3ccc(F)cc3)nn2n1`, the inhibition worked out at 97.4%.

On to `COC(=O)Nc1nc2ccc(Oc3ccc(NC(=O)Nc4cccc(Cl)c4)cc3)cc2[nH]1`, for which the inhibition amounted to 2.43%.

Consider `COc1ccc(-c2cc(-c3c[nH]nc3-c3ccccn3)ccn2)cc1`, for which the inhibition came out at 8.95%.

For `COc1cc(/C=N/Nc2ncnc3[nH]ncc23)ccc1O`, the inhibition is 7.89%.

Take `[O-][S+]1CCN(Cc2ccc(-c3ccc4ncnc(Nc5ccc(OCc6cccc(F)c6)c(Cl)c5)c4c3)o2)CC1`: the inhibition was 99.1%.

For `CCNC(=O)O[C@H]1CN[C@H](C#Cc2cc3ncnc(Nc4ccc(OCc5cccc(F)c5)c(Cl)c4)c3s2)C1`, the inhibition is 81%.

Turning to `CC1=C(C(=O)Nc2cc(Cl)c3[nH]ncc3c2)C(c2ccc(C(F)(F)F)cc2)CC(=O)N1` (stereo not drawn), the inhibition came to 7.45%.

As for `c1ccc(-c2nc3n(c2-c2ccc4c(c2)OCO4)CCC3)nc1`, the inhibition was -1.2%.

`CCOc1ccc2c(-c3ccnc(Nc4cccc(C(F)(F)F)c4)n3)cnn2n1`: the inhibition is -1.72%.

With `CCN1CCC(CC(=O)Nc2n[nH]c3nnc(-c4cccc(F)c4F)cc23)CC1`, the inhibition was 3.4%.

In the case of `COc1ccc2[nH]c3c4[nH]c5ccc(OC)cc5c4c4c(c3c2c1)C(=O)NC4=O`, the inhibition worked out at 64.8%.

Consider `COc1ccc(-c2oc3ncnc(N)c3c2-c2ccc(NC(=O)Nc3cc(C(F)(F)F)ccc3F)cc2)cc1`, for which the inhibition is 6.19%.

In the case of `Fc1cccc(COc2ccc(Nc3ncnc4sc(-c5ccco5)cc34)cc2Cl)c1`, the inhibition was 54.8%.

`COc1cc(N2CCN(C(C)C)CC2)ccc1Nc1nc(Nc2ccc(F)cc2C(N)=O)c2cc[nH]c2n1`: the inhibition is 39.2%.

In the case of `CN(C)CCOc1ccc(-c2nc(-c3ccncc3)c(-c3ccc4c(c3)CC/C4=N\O)[nH]2)cc1`, the inhibition was determined as 9.64%.

Consider `NC(=O)c1sc(-n2cnc3ccc(C(F)(F)F)cc32)cc1OCc1ccccc1Br`, for which the inhibition amounted to 4.51%.

As to `Nc1nc(-c2cccc(Cl)c2)c(-c2ccc3ncccc3n2)s1`, the inhibition worked out at 15.8%.

For `CCCN1CCC(c2ccc(Nc3nc(Nc4cc(F)ccc4C(N)=O)c4cc[nH]c4n3)c(OC)c2)CC1`, the inhibition came out at 46.4%.

Turning to `CCn1cc(-c2ccnc3[nH]ccc23)c(-c2cccc(NC(=O)Nc3ccc(OCc4ccccc4)cc3)c2)n1`, the inhibition is -3.23%.

Turning to `NS(=O)(=O)c1ccc(Nc2ncc(-c3ccccc3)o2)cc1`, the inhibition is 6.04%.

For the molecule `CCCN(CCS(C)(=O)=O)Cc1ccc(-c2ccc3ncnc(Nc4ccc(OCc5cccc(F)c5)c(Cl)c4)c3c2)o1`, the inhibition turned out to be 95%.

With `CCN(CC)S(=O)(=O)c1ccc(OC)c(Nc2ncc(-c3ccccc3)o2)c1`, the inhibition is 11.6%.

As for `CS(=O)(=O)CCNCc1coc(-c2ccc3ncnc(Nc4ccc(OCc5ccccc5)cc4)c3c2)c1`, the inhibition amounted to 82.5%.

For the molecule `N#Cc1c(NC(=O)CN2CCOCC2)sc2c1CCCC2`, the inhibition is 4.14%.

`COc1cccc(-n2ncc3c(N/N=C/c4ccc(F)cc4)ncnc32)c1`: the inhibition amounted to 34.9%.

Regarding `O=C(O[C@H]1CN[C@H](C#Cc2cc3ncnc(Nc4ccc(Cc5ccccc5)cc4)c3s2)C1)N1CCOCC1`, the inhibition turned out to be 11.4%.

For the molecule `COc1cc2c(cc1Nc1nc(Nc3ccsc3C(N)=O)c3cc[nH]c3n1)N(C(=O)CN(C)C)CCC2(C)C`, the inhibition worked out at 33.1%.

Regarding `CCc1nn2ncccc2c1-c1ccnc(NC2CC2)n1`, the inhibition is 0.95%.

For `Cc1ccc(O)cc1Nc1ccnc2cc(-c3ccccn3)ccc12`, the inhibition worked out at 97.8%.
